Source: PubChem BioAssay
PI5P4K alpha inh: inhibitors of human PI5P4K alpha; PI5P4Kalpha enzyme, ADP-Glo luminescence, 60 min; hits give low values; P48426; max response, %; hit rate 1.2% among 330,000; active = max response of -50% or lower; inconclusive = between -30% and -50%; inactive = -30% or higher; note: value at the top dose of about 77 µM
Target sequence (P48426 whole entry, looked up): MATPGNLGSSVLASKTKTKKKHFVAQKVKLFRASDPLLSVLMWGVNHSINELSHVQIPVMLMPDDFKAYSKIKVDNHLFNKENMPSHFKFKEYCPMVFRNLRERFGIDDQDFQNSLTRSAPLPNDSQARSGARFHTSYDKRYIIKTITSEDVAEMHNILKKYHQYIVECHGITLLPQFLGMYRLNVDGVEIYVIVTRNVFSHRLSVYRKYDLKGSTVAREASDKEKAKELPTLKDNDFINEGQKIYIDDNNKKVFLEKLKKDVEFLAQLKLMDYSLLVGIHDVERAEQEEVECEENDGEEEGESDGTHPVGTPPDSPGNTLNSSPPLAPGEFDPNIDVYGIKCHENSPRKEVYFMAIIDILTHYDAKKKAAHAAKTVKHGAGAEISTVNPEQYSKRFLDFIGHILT
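Reactions run in 0.038 M HEPES pH 7.4, 0.28 mM EGTA, 0.1% CHAPS and 5% DMSO, with PI5P4Kalpha, substrate, compound and 5 microM ATP final, one hour at room temperature. Readout is ADP-Glo luminescence.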
BAZ2B inh: BAZ2B (human) inhibition. Q9UIF8. AlphaScreen BAZ2B-H3K14Ac peptide displacement. Potency, µM (highest dose often 114 µM), usual class: inhibitors. hit rate 4.4% among 360,000. AID 504333; note: nearly all actives have a fitted effect of over 60% in size
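AlphaScreen displacement of biotin-H3(5-23)K14Ac peptide (50 nM final) from BAZ2B (50 nM final) in PBS pH 7.4, 0.01% Tween-20; complex preformed 30 min RT, then compounds (top 110 uM) 30 min RT, beads 20 min dark.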
HP1b binding inh: HP1-beta chromodomain-methylated histone interaction inhibition. AlphaScreen HP1-beta / biotin-H3K9me3 peptide binding. hit rate 0.56% among 390,000. Potency, µM (series often up to 114 µM), actives largely listed as inhibitors. AID 540317; note: nearly all actives have a fitted effect of over 70% in size
Target sequence (P83916 whole entry, looked up): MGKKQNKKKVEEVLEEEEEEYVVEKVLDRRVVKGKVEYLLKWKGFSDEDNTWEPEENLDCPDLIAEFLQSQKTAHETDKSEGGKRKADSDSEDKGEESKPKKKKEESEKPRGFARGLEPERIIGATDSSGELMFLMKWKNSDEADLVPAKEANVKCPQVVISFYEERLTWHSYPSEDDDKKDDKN
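Compound inhibition of the preformed complex between 50 nM HP1-beta and 50 nM biotinylated H3K9me3 peptide was read by AlphaScreen. Buffer was PBS pH 7.4 with 0.01% Tween-20. Incubations ran 30 min at room temperature, with 10 ug/mL donor/acceptor beads.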
G9a block: G9a (human) methyltransferase inhibition. G9a H3K9 monomethylation, AlphaScreen, 2 h. Potency, µM (top dose mostly 102 µM), usual class: inhibitors. hit rate 8.8% among 350,000; note: nearly all actives have a fitted effect of over 75% in size
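Chemiluminescent proximity detection of H3K9 monomethylation, read after 10 min bead incubation in the dark. Reaction: 20 nM G9a, 500 nM biotin-H3K9 peptide, 20 uM SAM cofactor, 2 h, room temperature, following 15 min enzyme-compound preincubation.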
JMJD2A Tudor: inhibitors of human JMJD2A Tudor domain | O75164 | AlphaScreen JMJD2A-Tudor / H3K4me3 peptide binding | hit rate 4.4% among 390,000 | Potency, µM (highest dose often 114 µM), most hits filed as inhibitors | AID 504339; note: nearly all actives have a fitted effect of over 50% in size
L3MBTL1 inh: L3MBTL1 (human) inhibition. Q9Y468. AlphaScreen L3MBTL1–H3K9me1 peptide binding. Potency, µM (series often up to 57.1 µM), hits mostly inhibitors. hit rate 0.66% among 230,000; note: nearly all actives have a fitted effect of over 60% in size
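First, the protein-peptide complex forms for 30 min at room temperature (L3MBTL1 50 nM, biotinylated H3K9me1 peptide 75 nM). Next, compounds are pin-transferred and incubated 30 min. Finally, AlphaScreen beads are added and read after 30 min.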
Each line names hits and unclear results; the compound was inactive in the other large screens. Only some compounds are listed: those with a hit (about 11% of all), similar ones and a draw of the others. Unless noted, calls come from the whole dose curve; as a rule, active = well fitted inhibition curve with a large enough effect; inconclusive = small, poorly fitted or top-dose-only effect; inactive = no such curve, though single readings can be large or run the other way.

O=C/C(=C\Nc1ccccn1)c1nc2ccccc2o1	BAZ2B inh 79µM, JMJD2A Tudor 40µM (no result: PI5P4K alpha inh)
Cc1cc(C)cc(C(=O)NC(CC(N)=O)c2ccc(N3CCC(Cc4ccccc4)CC3)c([N+](=O)[O-])c2)c1 (centres undefined)	BAZ2B inh inconclusive, G9a block 50µM
Cc1ccc(S(=O)(=O)N/N=C\c2cn(CC(N)=O)c3ccccc23)cc1C	BAZ2B inh inconclusive, G9a block 79.4µM (no result: L3MBTL1 inh)
FC(F)(F)c1cc(CN2CCCC3(CCNCC3)C2)cc(C(F)(F)F)c1	none (no result: PI5P4K alpha inh, BAZ2B inh, HP1b binding inh, JMJD2A Tudor, L3MBTL1 inh)
Cc1cc(=O)[nH]c(N=N/C(=N/Nc2ccc(O)cc2)c2ccccc2)n1	PI5P4K alpha inh inconclusive, BAZ2B inh 10µM, HP1b binding inh inconclusive, G9a block 0.56µM, JMJD2A Tudor 56µM (no result: L3MBTL1 inh)
CCC(Sc1nc2ncccc2o1)C(=O)Nc1ccc(OC)c(OC)c1 (centres undefined)	none (no result: PI5P4K alpha inh, L3MBTL1 inh)
OCCN1CCN(CC(O)COc2ccc(Cl)cc2)CC1 (centres undefined)	BAZ2B inh inconclusive, G9a block 50µM (no result: L3MBTL1 inh)
CCN1CCN(c2ccc(S(=O)(=O)N3CCCCC3)cc2NC(=O)COc2ccc(Cl)cc2)CC1	BAZ2B inh inconclusive, G9a block 5µM, JMJD2A Tudor inconclusive
Cc1cc(OCC(O)CN2CCN(C)CC2)ccc1C(C)C (centres undefined)	G9a block 89µM
CCOC(=O)c1c(C)c(-c2ccccc2)n(CC(=O)Nc2cc(C)cc(C)c2)c1C	none (no result: PI5P4K alpha inh, L3MBTL1 inh)
Cc1ccc(NC(=O)c2cc(N3C(=O)CCC3=O)ccc2N2CCCCC2)cc1	none
Nc1nc(NC(=O)c2cccnc2)nn1-c1ccccc1	BAZ2B inh 79µM, G9a block 14µM, JMJD2A Tudor 11µM
Cc1ccc(S(=O)(=O)N2CCN(c3nc(-c4ccnnc4)nc4ccccc34)CC2)cc1	JMJD2A Tudor 32µM (no result: PI5P4K alpha inh, BAZ2B inh, G9a block, L3MBTL1 inh)
CCOc1cccc(/C(O)=C2/C(=O)C(=O)N(CCOC)C2c2ccco2)c1 (centres undefined)	G9a block inconclusive, JMJD2A Tudor 79.4µM (no result: L3MBTL1 inh)
CCOc1ccc(C(=O)N2CCCCC2CCN2CCOCC2)cc1 (centres undefined)	none (no result: PI5P4K alpha inh, L3MBTL1 inh)
Clc1ccccc1-c1nnc(SCc2nc(-c3ccccc3)no2)n1-c1ccccc1	none (no result: PI5P4K alpha inh, L3MBTL1 inh)
CCn1c(=O)c2cc(C(=O)NCCc3cc(OC)ccc3OC)sc2c2ccccc21	G9a block inconclusive (no result: PI5P4K alpha inh, L3MBTL1 inh)
C=C(C)C(=O)Nc1cccc(C2=NOC3(C2)C[C@@H](C(N)=O)N(C(=O)CC(c2ccccc2)c2ccccc2)C3)c1 (some centres undefined)	PI5P4K alpha inh inconclusive, BAZ2B inh 13µM, HP1b binding inh 20µM, G9a block inconclusive, JMJD2A Tudor 20µM (no result: L3MBTL1 inh)
Cn1ncc2c(N3CCN(c4ccc(F)cc4)CC3)ncnc21	BAZ2B inh 79µM (no result: PI5P4K alpha inh, L3MBTL1 inh)
Cc1cccnc1NC(=O)CSc1ncnc2sc(C)c(C)c12	PI5P4K alpha inh inconclusive, BAZ2B inh inconclusive, G9a block 50µM, JMJD2A Tudor inconclusive, L3MBTL1 inh inconclusive
CCOC(=O)c1cnc2ccc(OC(F)(F)F)cc2c1Nc1ccccc1C(=O)O	none (no result: PI5P4K alpha inh, L3MBTL1 inh)
CCN(CC)c1ccc(/C=N/N2C(C)CCCC2C)c(O)c1 (centres undefined)	BAZ2B inh 44.7µM, G9a block 44.7µM, JMJD2A Tudor inconclusive (no result: L3MBTL1 inh)
CCOCC(=O)Nc1nnc(COC)s1	none (no result: PI5P4K alpha inh)
CC(=O)NCc1ccc(S(=O)(=O)N2CCN(c3ccccn3)CC2)cc1	G9a block inconclusive (no result: L3MBTL1 inh)
O=C(NCc1ccco1)c1ccc2c(c1)N(Cc1ccc(F)cc1)C(=O)c1ccccc1S2(=O)=O	none (no result: PI5P4K alpha inh, L3MBTL1 inh)
Cn1c(-c2ccccc2)cnc1NCc1ccccc1O	BAZ2B inh 50.1µM, HP1b binding inh inconclusive, G9a block 10µM, JMJD2A Tudor 28.2µM (no result: PI5P4K alpha inh, L3MBTL1 inh)
COc1ccc(N2CCN(C(=O)c3ccccc3F)CC2)c([N+](=O)[O-])c1	BAZ2B inh inconclusive, HP1b binding inh inconclusive, G9a block 50.1µM (no result: L3MBTL1 inh)
NC(CO)(CO)CO	none (no result: PI5P4K alpha inh, BAZ2B inh, HP1b binding inh, JMJD2A Tudor, L3MBTL1 inh)
O=C1CN(C(=O)CSc2nc3ccccc3n2CCc2ccccc2)c2ccccc2N1	G9a block 10µM
CCCC[C@@H]1CCCO[C@@](C(=O)NCc2ccccc2)(C(F)(F)F)C1	none (no result: PI5P4K alpha inh, BAZ2B inh, G9a block, L3MBTL1 inh)
CCn1c(-c2cc(OC)c(OC)c(OC)c2)n[nH]c1=S	G9a block inconclusive, JMJD2A Tudor 7.94µM (no result: L3MBTL1 inh)
CCCCCCn1c(SCC#N)nc2ccccc2c1=O	none (no result: PI5P4K alpha inh, BAZ2B inh, G9a block, L3MBTL1 inh)
COc1ccc(C(=O)NC(C)c2nnc(SCc3ccc(Cl)c(Cl)c3)n2C)cc1 (centres undefined)	BAZ2B inh inconclusive, G9a block 32µM (no result: PI5P4K alpha inh)
CN(C)c1ccc(CNc2ccccn2)cc1	BAZ2B inh 50µM, G9a block inconclusive, JMJD2A Tudor 56µM
Cc1ccc(NC(=S)c2nc3ccccc3[nH]2)c(C)c1	BAZ2B inh 28.2µM, HP1b binding inh inconclusive, G9a block inconclusive, JMJD2A Tudor inconclusive, L3MBTL1 inh inconclusive
CCC(Oc1ccccc1)C(=O)Nc1nnc(S(=O)(=O)N(CC)CC)s1 (centres undefined)	JMJD2A Tudor inconclusive (no result: PI5P4K alpha inh, L3MBTL1 inh)
COc1ccccc1CCNC(=O)CC1C(=O)NCCN1CCCc1ccccc1 (centres undefined)	none (no result: L3MBTL1 inh)
COCCSc1ccccc1C(=O)Nc1ccc(Br)cc1	G9a block 20µM
COc1ccc(-c2nn(-c3ccc(F)cc3F)c3c2cnc2ccc(F)cc23)cc1	none (no result: PI5P4K alpha inh, L3MBTL1 inh)
CC(=O)c1ccc(NC(=O)Cn2c(-n3nc(C)cc3C)nc(C)cc2=O)cc1	G9a block inconclusive, JMJD2A Tudor inconclusive (no result: PI5P4K alpha inh, L3MBTL1 inh)
O=[N+]([O-])c1cc(C=Nc2ccc3ccccc3c2)ccc1Br	BAZ2B inh 28µM, HP1b binding inh 50µM, G9a block 10µM, JMJD2A Tudor 50µM
